Here are results for three molecules from the supplement of paper PMC11577813, “Eurasian spruce bark beetle detects lanierone using a highly expressed specialist odorant receptor, present in several functional sensillum types” (BMC Biology, 2024).

Structures are written as SMILES. ± gives the standard deviation of the averaged measurements.

For the experiment, the system named is (4S)-cis-verbenol A-neuron OSN class. The experiment in a line: net action potential response of A-neuron (blank-subtracted) (spikes/s (Hz)); higher = stronger excitation. As to conditions: 10 µg on filter paper; neuron: A neuron (large spike amplitude). The method, then: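 Single sensillum recordings from antennal olfactory sensilla of live adult Ips typographus. Each compound was 10 µg in paraffin oil on filter paper, delivered as a 0.5 s puff. Net response = spikes in the first 0.5 s of response minus the 0.5 s pre-stimulus count, doubled to give Hz, with blank response subtracted. Values are for the large-spike A-neuron class of each of seven sensillum types that co-house the lanierone B-neuron; N = 1-4 sensilla, averaged.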
For `O=Cc1ccccc1` [Benzaldehyde], the “net action potential response” value is 2 ± 6.
On to `Cc1ccccc1` [Toluene], for which the “net action potential response” value came to 1.33 ± 6.4.
To `C=CCc1ccc(OC)cc1` [Estragole] belongs -2 ± 3.5.
